APP transl inh: APP translation inhibition; 190,000 compounds, 0.82% hits; SH-SY5Y APP 5'UTR-luciferase reporter, luminescence; inhibition, % at 2 µM; AID 1285;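 active means inhibition above a set limit, derived from the sample mean plus 3 SD, cut at about 45% in these data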
aSyn 5UTR inh: MLPCN primary screen, SNCA 5' untranslated region. alpha-synuclein 5'UTR reporter, inhibitor activity. inhibition, % (tested at 7.5 µM). 300,000 compounds, 0.82% hits; in the data active means inhibition above about 60%;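 further: H4 neuroglioblastoma cells stably carrying SNCA 5'UTR luciferase fusion; 0% = DMSO wells and 100% = positive control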
Ba/F3 V617F tox: loss of viability in JAK2V617F-driven Ba/F3 cells; Ba/F3 EpoR-JAK2V617F viability, ATP luminescence; inhibition, % at 5.6 µM; 220,000 compounds, 1.1% hits; AID 1446;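 active means inhibition above the campaign mean plus 3 SD over all tested compounds, cut at about 24% in these data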;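 further: cytokine-independent growth of Ba/F3 cells driven by EpoR plus mutant JAK2; 0% = DMSO-treated cells and 100% = JAK inhibitor I control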
KLF5 inh: kruppel-like factor 5 inhibition. DLD-1 KLF5 promoter-luciferase reporter, luminescence. inhibition, % at 5 µM. 290,000 compounds, 0.23% hits. AID 1700;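 active means inhibition above a per-plate limit of that plate's mean compound inhibition plus 3 SD, cut at about 60% in these data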;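 further: 0% = DMSO wells and 100% = LY294002 at 200 µM; higher means less KLF5 promoter-driven luciferase light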
BaF3 tox: counter-screen for JAK2V617F inhibitors: parental Ba/F3 viability inhibitors; CellTiter-Glo ATP luminescence; inhibition, % at 5.6 µM; 220,000 compounds, 1.1% hits;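 active means inhibition above a per-campaign cutoff, the mean inhibition of all tested compounds plus 3 SD, cut at about 27% in these data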;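 further: 0% = DMSO wells and 100% = JAK Inhibitor I control wells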
IEC-6 cytotox: counter-screen for KLF5 inhibitors: cytotoxicity in IEC-6 cells. IEC-6 cytotoxicity, luminescence viability. inhibition, % at 5 µM. 290,000 compounds, 0.78% hits; in the data active means inhibition above about 22%;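 further: 0% = plate median of test compound wells and 100% = cytotoxic reference compound wells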
Starred values were filed as active, the others as inactive. Most compounds without a hit are left out; they make up all but 2.1% or so of the library.

How did CCOC(=O)C1=C(Cc2ccc(OC)cc2)C(=O)c2ccccc2C1=O do in these assays?
APP transl inh: 72*; Ba/F3 V617F tox: 1; KLF5 inh: 15; BaF3 tox: 0; IEC-6 cytotox: 2

Results for Cc1ccc[n+](Cc2ccc([N+](=O)[O-])cc2)c1 ?
APP transl inh: -16; aSyn 5UTR inh: 9; Ba/F3 V617F tox: 2; KLF5 inh: -28; BaF3 tox: 11; IEC-6 cytotox: 0

Results for COc1ccc(C(=O)c2c(C(F)(F)F)oc3c2C(=O)c2ccccc2C3=O)cc1 ?
APP transl inh: 27; aSyn 5UTR inh: 109*; Ba/F3 V617F tox: 0; KLF5 inh: -13; BaF3 tox: 0; IEC-6 cytotox: 13

What do the screens show for `O=C(COc1ccc(C(=O)c2ccccc2)cc1)NCc1ccc(F)cc1`?
APP transl inh: 14; aSyn 5UTR inh: 113*; Ba/F3 V617F tox: 6; KLF5 inh: 26; BaF3 tox: 6; IEC-6 cytotox: 41*

What do the screens show for `Cc1cccc(NC(=O)CCCn2cc([N+](=O)[O-])cn2)n1`?
APP transl inh: 25; aSyn 5UTR inh: 16; Ba/F3 V617F tox: 0; KLF5 inh: -29; BaF3 tox: 6; IEC-6 cytotox: -4

Results for CN1CCN(/N=C/c2ccc(N(c3ccccc3)c3ccccc3)cc2)CC1 ?
APP transl inh: 0; aSyn 5UTR inh: 71*; Ba/F3 V617F tox: -4; KLF5 inh: -19; BaF3 tox: 2; IEC-6 cytotox: -1

Results for O=C(CCC(=O)N1CCOc2ccccc21)NCCCN1CCN(Cc2ccccc2)CC1 ?
aSyn 5UTR inh: -1; KLF5 inh: -12; IEC-6 cytotox: -7

What do the screens show for `CCOc1ccc(-n2c(-c3ccc(Cl)cc3)c[n+]3c2SCC3)cc1`?
APP transl inh: -6; aSyn 5UTR inh: -25; Ba/F3 V617F tox: 70*; KLF5 inh: 19; BaF3 tox: 74*; IEC-6 cytotox: 2

What do the screens show for `COc1ccc(NC(=S)N2CCC(NC(=O)c3ccc(F)cc3)CC2)cc1`?
aSyn 5UTR inh: -22; KLF5 inh: -3; IEC-6 cytotox: 7

How did O=C(Nc1ccc(N2CCOCC2)cc1)c1cnccn1 do in these assays?
aSyn 5UTR inh: 67*; KLF5 inh: 44; IEC-6 cytotox: 8

What do the screens show for `O=C(CC1Oc2ccccc2NC1=O)NCc1ccccc1` (centres undefined)?
APP transl inh: -2; aSyn 5UTR inh: 2; Ba/F3 V617F tox: -5; KLF5 inh: -23; BaF3 tox: 0; IEC-6 cytotox: -7

How did Cc1c(CCC(=O)N2CCC[C@H]2C(=O)O)c(=O)oc2cc3oc4c(c3cc12)CCCC4 do in these assays?
aSyn 5UTR inh: 77*; KLF5 inh: -6; IEC-6 cytotox: -4

How did CCOC(=O)COc1ccc2ccccc2c1/C=C/[N+](=O)[O-] do in these assays?
APP transl inh: 62*; aSyn 5UTR inh: 3; Ba/F3 V617F tox: 1; KLF5 inh: -6; BaF3 tox: 6; IEC-6 cytotox: 3

What do the screens show for `O=C(N/N=C/c1ccc2c(c1)OCO2)c1cc(-c2ccncc2)nc2ccccc12`?
APP transl inh: 67*; aSyn 5UTR inh: -5; Ba/F3 V617F tox: 1; KLF5 inh: -4; BaF3 tox: 5; IEC-6 cytotox: -4

Results for CCOC(=O)N1CCN(Cc2ccc(O)c3ncccc23)CC1 ?
APP transl inh: 11; aSyn 5UTR inh: 18; Ba/F3 V617F tox: 3; KLF5 inh: 8; BaF3 tox: 7; IEC-6 cytotox: 7

Results for Cc1cc(Sc2nnc(/N=C/N(C)C)s2)c2ccccc2n1 ?
Ba/F3 V617F tox: 90*; KLF5 inh: -7; BaF3 tox: 73*; IEC-6 cytotox: 11

What do the screens show for `CCCC(=O)NC(c1cccs1)c1cc(Cl)c2cccnc2c1O` (centres undefined)?
APP transl inh: 44; aSyn 5UTR inh: 99*; Ba/F3 V617F tox: -2; KLF5 inh: -13; BaF3 tox: -2; IEC-6 cytotox: -1

What do the screens show for `Cc1ccccc1S(=O)Cc1ccc(C(=O)NCCN2CCOCC2)o1` (centres undefined)?
aSyn 5UTR inh: 17; KLF5 inh: -24; IEC-6 cytotox: 6

How did O=[N+]([O-])c1ccccc1Nc1cccnc1 do in these assays?
aSyn 5UTR inh: -2

Results for CCOC(=O)C1CCN(CC(O)COC(CC)c2ccccc2)CC1 (centres undefined) ?
aSyn 5UTR inh: -1; KLF5 inh: -15; IEC-6 cytotox: 1

From PubChem
